Among all 2,300 compounds or so, about 1,400 (61%) were called active. About 29% were inconclusive and are not listed. The set was probably picked from earlier hits. This is one part of the list. Values without a mark were called inactive. The call rests on the fitted dose curve; in most records, active means well fitted inhibition curve with a large enough effect; inconclusive means small, poorly fitted or top-dose-only effect, or effect the other way; inactive means no such curve, though single readings can be large or run the other way.
On the % scale 0 is the no-effect control and ±100 the full control effect; potency means the concentration at half of the fitted maximal effect.

This test in a line: Confirmation screen for delayed death inhibitors of the malarial parasite plastid, 96 hour incubation. Further: nearly all actives have a fitted effect of over 60% in size. The note with it: P. falciparum luciferase growth in erythrocytes; series mostly up to 28.7 µM; activity change, negative = inhibition: at the top concentration. The source says: The goal of this screen is to discover new antimalarial compounds that act by inhibiting the development of the apicoplast in the malarial parasite Plasmodium falciparum. The biochemical processes that make this organelle essential for erythrocytic stage parasites are not well understood. However, antibiotics, such as azithromycin and tetracycline, which target the apicoplast translational machinery, have a potent antimalarial effect. […] We have developed a cell-based assay that measures parasite growth based on the expression of an integrated copy of a firefly luciferase reporter. To detect small molecules that cause this "delayed death phenotype, erythrocytes infected with the luciferase-expressing parasites were incubated with compounds for either one or two generations, corresponding to 48 and 96 hours, respectively. Compounds that inhibit parasite growth in the second generation, but not the first, should be enriched in antimalarials that target the apicoplast. Growth inhibition is detected by a decrease in luciferase activity. MLPCN Grant: R21 NS059500 Assay Provider: David Fidock and Eric Ekland, Columbia University Keywords: NIH Roadmap, MLPCN, MLI, MLSMR, qHTS, NCGC, qHTS, malaria, luciferase, viability
Four microliters of culture medium (RPMI 1640 with 0.5% w/v Albumax (GIBCO), 24 mM sodium bicarbonate and 10 ug/mL gentamycin) were dispensed by a Multi-drop Combi into white solid 1536-well plates (Grenier) and 23 nL compound was added by a pin tool. Four microliters of infected erythrocytes (2% hematocrit, 0.1% parasitemia final concentration) in culture medium were dispensed and the plates incubated for 96 hours at 37 C in 5% CO2. Two microliters of luciferase detection reagent was added and luminescence was detected by a ViewLux (PerkinElmer) reader
For the compound `O=S(=O)(c1ccc(Cl)c(NC(=S)N/N=C/c2ccc(O)cc2)c1)N1CCOCC1`, the Potency was 5.01 µM (active).

For the compound `COc1ccc(CN(CCC(c2ccccc2)c2ccco2)C(=O)c2ccco2)cc1` (configuration not stated), the Potency was 8.91 µM (active).

As to `O=c1[nH]c(C2CCN(S(=O)(=O)c3cccc([N+](=O)[O-])c3)CC2)nc2c1nnn2Cc1ccccc1`, the Potency was 8.91 µM (active).

As for `COC(=O)[C@@]12CCCN1[C@H](c1ccc(-c3cccc(Cl)c3)c(OC)c1)[C@H]1C(=O)N(C)C(=O)[C@H]12`, the Potency is 1.12 µM (active).

As to `CC(C)CCSc1nc(N)c(C#N)cc1C#N`, the Potency was 5.62 µM (active).

With `C/C(CC(=O)NC1CCCCC1)=N\NC(=O)COc1ccc(C)cc1Br`, the Potency was 15.8 µM (active).

Take `O=S(=O)(c1ccc(SCCO)nc1)N1CCOCC1`: the “activity change, negative = inhibition” value is 5.43%.

For `Cc1ccc(NC(=O)c2ccc(Nc3c([N+](=O)[O-])cc([N+](=O)[O-])cc3[N+](=O)[O-])cc2)cc1`, the Potency is 2.24 µM (active).

Turning to `COc1ccc(OC)c(NC(=O)c2nc(S(=O)(=O)Cc3ccccc3)ncc2Cl)c1`, the “activity change, negative = inhibition” value is 2.57%.

Consider `O=C(Cc1cn2ccsc2n1)Nc1nc2c(s1)CCCC2`, for which the “activity change, negative = inhibition” value is 8.57%.

For the compound `CCOc1ccc2c(c1)sc(N)[n+]2Cc1cc(C)cc2cccnc12`, the Potency was 3.98 µM (active).

With `CC(C)c1cc(NC(=O)CCl)on1`, the Potency was 7.08 µM (active).

As for `C[C@H](NC(=O)c1nc[nH]c1C(=O)N[C@H](C)c1ccccc1)C(=O)OCc1ccccc1`, the “activity change, negative = inhibition” value was -12.3%.

As to `Cc1ccc(NC(=O)c2cc(S(=O)(=O)N3CCc4ccccc43)cn2C)cc1`, the Potency is 11.2 µM (active).

For the compound `OC1CCN(c2c3c(nc4cc(-c5ccc(Cl)cc5)nn24)CCC3)CC1`, the Potency is 3.98 µM (active).

Consider `O=C(N/N=C/C(Cl)=C\c1ccccc1)c1cccs1`, for which the Potency is 4.47 µM (active).

In the case of `O=C(c1ccc(CS(=O)c2ccccc2Cl)o1)N1CCCCCC1` (configuration not stated), the Potency was 5.62 µM (active).

On to `CCOC(=O)NC(=O)COC(=O)c1ccc(O)cc1`, for which the “activity change, negative = inhibition” value is 13.7%.

As for `CSc1nnc(C)c(=O)[nH]1`, the “activity change, negative = inhibition” value was -5.97%.

Consider `Cc1cccc(NCc2cccc3ccccc23)n1`, for which the Potency was 14.1 µM (active).

Consider `COc1ccc(N(CC(=O)NCCSCc2ccc(C)cc2)S(=O)(=O)c2ccccc2)cc1`, for which the Potency was 12.6 µM (active).

In the case of `CCCCNC(=O)c1ccc(CS(=O)(=O)c2cccc(C(F)(F)F)c2)o1`, the “activity change, negative = inhibition” value was -32.4%.

Consider `CN(C)c1ccc2nc3ccc(=[N+](C)C)cc-3sc2c1`, for which the Potency is 0.0631 µM (active).

Turning to `O=C(NC1CCCCC1)N1CCN(c2ccc([N+](=O)[O-])cc2)CC1`, the Potency was 12.6 µM (active).

`CCCCCCCCC[n+]1cccc2c3ccccc3ccc21`: the Potency was 0.158 µM (active).

As for `COC(=O)c1ccc(COc2ccc(-c3nnn(CC(N)=O)n3)cc2)cc1`, the Potency is 1.58 µM (active).

As to `O=C(Nc1ccccc1O)c1ccc([N+](=O)[O-])cc1`, the Potency is 12.6 µM (active).

As for `COc1cc(/C=C2\COC/C(=C\c3ccc(O)c(OC)c3)C2=O)ccc1O`, the Potency was 3.55 µM (active).

With `O=C(C[n+]1cc(Br)cc2ccccc21)c1ccccc1`, the Potency was 5.01 µM (active).

In the case of `CCCCCCCNC(=O)C1(CC2CC(c3ccc(Cl)cc3)=NO2)CCN(C(=O)Cc2ccc(F)cc2)CC1` (configuration not stated), the Potency was 7.94 µM (active).

Regarding `O=C(O)c1ccc(C=C(c2nc3ccccc3s2)c2nc3ccccc3s2)cc1`, the Potency was 15.8 µM (active).

As to `CCc1nn2c(=O)cc(COc3cccc(NC(=O)c4ccco4)c3)nc2s1`, the Potency was 10 µM (active).

As to `Cc1c(CC(=O)N2C[C@H]3C[C@@H](C2)c2cccc(=O)n2C3)c(=O)oc2cc3occ(C(C)(C)C)c3cc12`, the Potency was 12.6 µM (active).

Consider `CCOC(=O)C1CCN(C(=O)CCc2nnc3ccc(NCc4ccco4)nn23)CC1`, for which the Potency is 5.01 µM (active).

As to `COc1cnc(-c2ccccn2)nc1Oc1ccc(C(C)(C)C)cc1`, the Potency is 2.51 µM (active).

For `CC(C)(C)c1ccc(C(O)CCCN2CCC(C(O)(c3ccccc3)c3ccccc3)CC2)cc1` (configuration not stated), the Potency was 11.2 µM (active).

Turning to `CCC(C(=O)O)C1OC(C(C)C(O)C(C)C(=O)C(CC)C2OC3(C=CC(O)C4(CCC(C)(C5CCC(O)(CC)C(C)O5)O4)O3)C(C)CC2C)C(C)CC1C` (configuration not stated), the Potency was 0.178 µM (active).

With `CC1CCC/C=C/C(=O)c2c(O)cc(O)cc2CC(=O)O1` (configuration not stated), the Potency was 5.01 µM (active).

`COc1ccc(CCNC(=O)C2CCN(S(=O)(=O)c3ccc(OC)c(OC)c3)CC2)cc1OC`: the Potency was 12.6 µM (active).

For `CCCC(=O)N1CCN(c2ccc(NC(=O)c3ccc([N+](=O)[O-])o3)cc2Cl)CC1`, the Potency was 8.91 µM (active).

`CCOC(=O)c1ccc(NC(=O)c2c(Cl)cc(C)nc2C)cc1`: the Potency is 12.6 µM (active).

On to `O=C(c1ccc(OC2CCN(Cc3ccccc3OC(F)F)CC2)cc1)N1CCCC1`, for which the Potency was 2.51 µM (active).

`CN1CCN(c2ccccc2NC(=O)c2cccc(OCc3ccccc3)c2)CC1`: the Potency is 1.78 µM (active).

Take `COC(=O)C1=C(C)NC2=C(C(=O)CC(c3cccs3)C2)C1c1ccsc1` (configuration not stated): the Potency is 12.6 µM (active).

As for `Cc1ccc(NC(=O)C(=Cc2ccc(C(=O)O)cc2)C(=O)Nc2ccc(C)cc2C)c(C)c1`, the Potency is 6.31 µM (active).

As for `Brc1ccc(/C=N/Nc2ncnc3c2cnn3Cc2ccccc2)cc1`, the Potency was 3.55 µM (active).

Regarding `CCN1CCC(Nc2ccnc3cc(Cl)ccc23)CC1`, the Potency is 0.158 µM (active).
